Bim-Bfl-1 – inhibitors of Bim binding to Bfl-1, primary screen, biochemical, multiplexed, bead-based flow cytometry. Bim-Bfl-1 binding inhibition. inhibition, % at 10 µM. AID 1008, 2008. Bcl-2-related protein A1 (Homo sapiens), Q16548. 0.12% of 190,000 active;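 note: 0% = wells without compound plus tracer and 100% = blocker peptide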
Bcl-W Bim block – inhibitors of Bim binding to Bcl-W, primary screen, biochemical, multiplexed, bead-based flow cytometry | AID 952, 2007 | inhibition, % at 10 µM | 0.02% of 190,000 active | Bcl-2-like protein 2 (Homo sapiens), Q92843 | Bim peptide-Bcl-W binding;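 note: 0% = bound tracer without compound and 100% = peptide blocker; higher means less fluorescent Bim peptide bound to Bcl-W beads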
Target sequence (Q92843 whole entry, looked up): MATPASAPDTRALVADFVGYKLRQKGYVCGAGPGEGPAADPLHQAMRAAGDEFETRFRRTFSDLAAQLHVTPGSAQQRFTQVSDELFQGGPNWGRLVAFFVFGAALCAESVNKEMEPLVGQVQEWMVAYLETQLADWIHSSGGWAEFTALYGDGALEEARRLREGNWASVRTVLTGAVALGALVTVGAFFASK
Bim-Bcl-2 – inhibitors of Bim-Bcl-2 binding, primary screen, biochemical, multiplexed, human Bcl-2 family; Apoptosis regulator Bcl-2 (Homo sapiens), P10415; Bead-based flow cytometry, Bim peptide-Bcl-2 binding; inhibition, % at 10 µM; 0.06% of 190,000 active; AID 950, 2007; in the data active = inhibition above about 40%;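 note: 0% = no compound wells with probe peptide and 100% = reference peptide inhibitor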
BCLXL inh – inhibitors of human Bcl-xL, primary screen, biochemical, fluorescence polarization, HTS; GST-Bcl-xL / FITC-Bim BH3 peptide fluorescence polarization; inhibition, % at 10.9 µM; 0.7% of 320,000 active;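 active = inhibition above the mean of all tested compounds plus 3 SD, cutoff set per campaign, cut at about 30% in these data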;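 note: 0% = DMSO wells and 100% = unlabeled Bim-BH3 peptide competitor; inhibitors lower millipolarization by displacing the labeled peptide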
Target sequence (Q07817 whole entry, looked up): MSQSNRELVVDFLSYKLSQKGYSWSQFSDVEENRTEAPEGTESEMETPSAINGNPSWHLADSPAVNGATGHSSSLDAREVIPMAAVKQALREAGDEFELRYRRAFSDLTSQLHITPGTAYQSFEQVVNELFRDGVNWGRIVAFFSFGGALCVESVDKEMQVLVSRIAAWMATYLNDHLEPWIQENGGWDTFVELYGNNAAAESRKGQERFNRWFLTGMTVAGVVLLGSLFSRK
Bcl-XL Bim block – inhibitors of Bim-Bcl-XL binding, primary screen, biochemical, multiplexed, bead flow cytometry, human Bcl-XL; Bcl-2-like protein 1 (Homo sapiens), Q07817; Bim peptide-Bcl-XL binding, fluorescence; inhibition, % at 10 µM; 0.04% of 190,000 active; AID 1007, 2008
Bim-Bcl-B – inhibitors of Bim-Bcl-B binding, primary screen, biochemical, multiplexed, human Bcl-2 family; 0.073% of 190,000 active; Bcl-2-like protein 10 (Homo sapiens), Q9HD36; inhibition, % at 10 µM; bead-based flow cytometry, Bim peptide-Bcl-B binding;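 note: 0% = tracer peptide without compound and 100% = reference inhibitor peptide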
An asterisk follows results filed as active; . = no result given; + = active, no number. This is a sample that favours compounds with a hit; in the whole collection about 0.81% have one here. Cut-off read from the data, not from the text of the source, unless noted: active = inhibition above about 40%.

SMILES	Bim-Bfl-1	Bcl-W Bim block	Bim-Bcl-2	BCLXL inh	Bcl-XL Bim block	Bim-Bcl-B
CCCCOc1[nH]c2nc(-c3ccco3)n(Cc3ccco3)c(=N)c2c1C#N	0	-2	2	140*	-1	-1
CC(C)c1cc[n+](-c2nc([O-])sc2C=O)cc1	2	0	1	42*	2	0
CC1=CC2=NC(=O)/C(=C/c3coc4ccc(Cl)cc4c3=O)C(=N)N2O1	.	.	.	-30	.	.
CN(Cc1cccs1)C(=O)CCc1c[nH]c2ccccc12	20	1	48*	-4	-1	50*
CCCC1OC23CCCCC2C(C#N)(C(=N)O3)C1(C#N)C#N (configuration not stated)	0	-4	-4	55*	-3	-4
O=S1(=O)N=C(c2ccccc2)c2ccccc21	.	.	.	1	.	.
CCn1c(O)c(/C=N/N=C/c2ccccc2)c2ccc(C3=NNC(=O)CC3)cc21	-7	9	-6	49*	-4	-9
O=C1OC2(c3ccccc31)c1cc(I)c(O)c(I)c1Oc1c2cc(I)c(O)c1I	.	.	.	88*	.	.
O=C(CN1C(=O)/C(=C/c2ccco2)SC1=S)Nc1ccc(O)c(C(=O)O)c1	.	.	.	34*	.	.
O=C1NC(=Nc2ccc(Cl)cc2)/C(=C/c2ccco2)S1	12	12	19	59*	4	19
NC(=O)c1c(N)sc2c1CCCCC2	19	0	0	12	-4	-25
N#CC1(NC(=O)COC(=O)c2cc(O)c3ccccc3c2O)CCCCC1	.	.	.	31*	.	.
Oc1ccc(C=Nc2ccc3ncccc3c2)c(O)c1	17	10	8	7	4	-1
CCOc1ccc2nc(SCC(=O)N3c4ccccc4Sc4ccccc43)c(C#N)cc2c1	0	-1	0	55*	-1	-8
CC1=C(C#N)C(=O)OC(C)(C)C1	-11	0	-6	86*	-5	-6
Cc1cccn2c(=O)c3cc(C(=O)NCc4ccco4)c(=N)n(C(C)C)c3nc12	0	5	-4	84*	0	0
CC1OC23CCCCC2C(C#N)(C(=N)O3)C1(C#N)C#N (configuration not stated)	0	0	2	26	-2	-4
Cc1ccc(CNC(=O)CC(C)S(=O)(=O)c2ccc3c(c2)NC(=O)CS3)o1 (configuration not stated)	.	.	.	85*	.	.
O=C(CN1CCN(S(=O)(=O)c2cccc(Cl)c2)CC1)NCC1(N2CCOCC2)CCCCC1	.	.	.	1	.	.
COC(=O)[C@]1(Cc2ccccc2)N[C@H](c2ccc(-c3ccc(OC)cc3)cc2)[C@@H]2C(=O)N(C)C(=O)[C@@H]21	.	.	.	5	.	.
Cc1oc(/N=C/c2ccccc2O)c(C#N)c1C	-17	-2	-9	13	-7	-12
O=C(NCc1nnc(SCC(=O)N2CCN(c3ccccc3)CC2)o1)c1ccc(F)cc1	.	.	.	-2	.	.
Cc1cc[n+](-c2[nH]c(=O)sc2/C=N/NC([S-])=Nc2ccccc2)cc1	1	-2	3	139*	-8	-7
COCc1ccc(C(=O)NC2CCCN(Cc3ccccc3F)C2)o1 (configuration not stated)	.	.	.	36*	.	.
N#CC1=C(N)C(C#N)(C#N)[C@H](c2c(F)cccc2F)[C@H]2CC3(CC=C12)OCCO3	-6	1	-1	58*	-3	-5
SMILES	Bim-Bfl-1	Bcl-W Bim block	Bim-Bcl-2	BCLXL inh	Bcl-XL Bim block	Bim-Bcl-B
COc1ccc(C2C=C(c3ccccc3)Nc3nnnn32)cc1 (configuration not stated)	-4	-2	-7	14	-1	-5
CCN(CC(=O)Nc1c(F)cccc1F)C(=O)/C=C/c1ccc2ccccc2n1	.	.	.	32*	.	.
Cc1nc(COc2ccccc2Cl)sc1-c1ccnc(N)n1	.	.	.	6	.	.
CCOC(=O)c1[nH]cnc1N=Nc1c(O)ccc2ccccc12	0	0	0	103*	0	-1
O=C(NC(Cc1ccccc1)C(=O)Oc1ccc2c(C(F)(F)F)cc(=O)oc2c1)OCc1ccccc1 (configuration not stated)	11	6	6	42*	9	5
Cc1ccc[n+](-c2nc([O-])sc2/C=N/Nc2ccc([N+](=O)[O-])cc2)c1	.	.	.	42*	.	.
